High-throughput results deposited in PubChem by National Center for Advancing Translational Sciences (NCATS).
Rows were chosen to be rich in hits. Some 5.6% of all compounds tested hit in one or more screens of this group.
CtBP-E1A inh: CtBP/E1A binding inhibition; AlphaScreen GST-E1A/His-CtBP binding, 1536-well; active compounds read low; activity change, % (test concentration not listed); hit rate 0.49% among 340,000; in the data active = activity change below about -65%; inconclusive = mostly about -30% to -63%
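GST-E1A and His-tagged CtBP (125 nM each as 5X stock) were preincubated with pin-transferred compound for 2 h at 37 °C in the dark, then glutathione donor and nickel acceptor beads were added for 1 h before AlphaScreen reading.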
RORgamma inh: ROR gamma (mouse) transcription inhibition; P51450; Drosophila S2 Gal4-RORgamma UAS-luciferase reporter, 20 h; Potency, µM (titrated, usually from 53.6 µM), for inactives: top-dose activity change, negative = inhibition, actives largely listed as inhibitors; hit rate 5.4% among 310,000; note: potency is the fitted concentration of half-maximal effect; nearly all actives have a fitted effect of over 60% in size
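In this cell-based reporter format, copper sulfate (700 uM final) drives Gal4–ROR gamma fusion expression from a metallothionein promoter in Drosophila Schneider cells; compounds preincubated 1 hr, reporter read after 20 hr at ambient temperature.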
Gal4-VP16 FLuc: counter-screen for ROR gamma inhibitors: Gal4-VP16 reporter | Potency, µM (doses to about 53.6 µM), without a hit: at the highest dose activity, negative = inhibition, usual class: inhibitors | hit rate 3.5% among 310,000 | AID 2546 | Drosophila S2 Gal4-VP16 UAS-luciferase, luminescence, 20 h;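 note: Gal4-VP16 expression switched on by copper sulfate through the metallothionein promoter; potency is the fitted concentration of half-maximal effect; nearly all actives have a fitted effect of over 50% in size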
Six1-Eya2 blk: Six1/Eya2 interaction inhibition | AlphaScreen GST-Six1/His-Eya2 binding, biochemical; active compounds read low | activity change, % (no concentration beside the values) | hit rate 0.56% among 360,000; in the data active = activity change below about -65%; inconclusive = mostly about -30% to -63%
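Compounds are tested against tagged Six1 and Eya2 proteins bridged by glutathione donor and nickel acceptor beads; after a one-hour incubation at 37 °C without light, AlphaScreen emission is recorded.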
PKM2 act: PKM2 (human) enzyme activation; P14618; purified PKM2, Kinase-Glo ATP luminescence, activation; response scale: 0% is enzyme alone, no compound; Potency, µM (titrated, usually from 57.5 µM), for the others: at the highest dose activation, most hits filed as activators; hit rate 0.34% among 260,000; AID 1631; note: potency is the fitted concentration of half-maximal effect; nearly all actives have a fitted effect of over 55% in size
Target sequence (P14618 whole entry, looked up): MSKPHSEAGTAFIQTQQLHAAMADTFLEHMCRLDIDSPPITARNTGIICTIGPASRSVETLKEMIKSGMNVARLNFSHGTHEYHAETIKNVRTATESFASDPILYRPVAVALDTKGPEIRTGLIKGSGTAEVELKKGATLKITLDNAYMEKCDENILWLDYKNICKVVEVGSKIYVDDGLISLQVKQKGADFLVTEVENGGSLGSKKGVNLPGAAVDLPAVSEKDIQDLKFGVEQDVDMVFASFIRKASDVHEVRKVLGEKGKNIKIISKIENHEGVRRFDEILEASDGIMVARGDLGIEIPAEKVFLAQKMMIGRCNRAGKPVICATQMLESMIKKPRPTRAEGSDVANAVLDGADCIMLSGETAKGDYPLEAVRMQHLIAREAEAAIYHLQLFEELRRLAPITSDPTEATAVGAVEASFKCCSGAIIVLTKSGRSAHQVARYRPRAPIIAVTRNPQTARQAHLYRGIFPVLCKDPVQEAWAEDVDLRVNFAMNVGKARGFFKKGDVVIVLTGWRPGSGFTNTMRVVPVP
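ATP formation by purified human PK-M2, quantified via coupled luciferase luminescence after 1 h at room temperature with 0.1 mM ADP and 0.5 mM PEP final.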
Numbers without * were called inactive; ? = inconclusive; / = not tested or not shown; [ ] = remark or other dose. Unless noted, calls come from the whole dose curve; as a rule, active = well fitted curve in the direction sought with a large enough effect; inconclusive = small, poorly fitted or top-dose-only effect, or another doubt; inactive = no such curve, though single readings can be large; an effect the other way counts as inactive or inconclusive. % is set by controls: 0 for no effect and ±100 for the full control effect.

SMILES	CtBP-E1A inh	RORgamma inh	Gal4-VP16 FLuc	Six1-Eya2 blk	PKM2 act
Cc1ccc(C)c(C(C)NC(=O)c2ccc(Br)o2)c1 (stereo not drawn)	-11.3	?	?	16.7	-2.0%
Cc1cc(C)c2nc(NC(=O)c3ccc(OCC4CCCO4)cc3)sc2c1 (stereo not drawn)	/	1µM*	-17.1%	-3.9	-12.9%
COc1cccc(/C=N\NC(=O)Cn2nnc3ccccc32)c1O	-93.2*	1.26µM*	3.16µM*	-92.8*	1.9%
CCOCCCNC(=O)C(NC(=O)Cc1cccs1)c1ccc(Cl)cc1 (stereo not drawn)	8.1	?	12.6µM*	0.0	/
Cc1cc(C(=O)N/N=C/c2ccc(N(C)C)o2)cs1	-6.2	12.6µM*	6.31µM*	-7.3	28.8%
c1ccc(-n2nnc3c(N4CCOCC4)ncnc32)cc1	-4.3	8.91µM*	?	-2.4	-21.5%
COc1ccc(CCNc2nc(-c3ccccn3)cs2)cc1OC	/	?	-16.0%	-78.8*	-0.7%
C[C@H](CO)N1C[C@H](C)[C@@H](CN(C)S(=O)(=O)c2ccc(F)cc2)Oc2c(NS(=O)(=O)c3ccc(F)cc3)cccc2C1=O	-3.7	/	/	-1.5	/
CCOc1ccc(NC(C)C(=O)N/N=C/c2ccc([N+](=O)[O-])cc2)cc1 (stereo not drawn)	/	3.2%	-9.5%	/	-9.6%
Cc1ccc(/C=N/Nc2ccccn2)s1	-20.9	?	11.2µM*	-3.1	1.7%
COc1cccc(CN(C)C(=O)c2cc(-c3cccs3)nc3ccccc23)c1	1.4	?	-15.6%	-1.4	14.2%
COc1ccccc1CNC(=O)[C@@H](NC(=O)C1CCN(C(=O)[C@@H]2CCCN2C(=O)OC(C)(C)C)CC1)C(C)C	-6.9	7.94µM*	11.8%	12.4	-0.1%
C/C(CC(=O)Nc1cc(C)ccn1)=N\NC(=O)c1cccc(C)c1O	-24.0	11.2µM*	5.01µM*	-6.7	/
CC1(C(=O)NS(=O)(=O)c2ccc(Cl)cc2)CCN1C(=O)C/C=C/c1ccccc1 (stereo not drawn)	37.3	/	/	21.1	/
CCOc1ccc(NC(=O)c2ccc3c(c2)C(=O)N(Cc2ccncc2)C3=O)cc1	1.8	/	/	6.4	/
O=C(NC(=S)Nc1ccccc1N1CCCCC1)c1ccccc1	/	1.41µM*	7.94µM*	-2.3	-0.2%
CC(O)CNCCOc1ccccc1OCc1ccccc1 (stereo not drawn)	1.7	-12.4%	6.8%	-13.5	-4.1%
Cc1cccc(/C(N)=N/OC(=O)c2ccc(Cl)cc2Cl)c1	-9.2	2µM*	20µM*	2.1	-30.9%
Cn1c(=O)oc2cc(S(=O)(=O)Nc3ccccc3)ccc21	-3.2	-21.9%	-6.4%	11.3	2.51µM*
Cc1ccc(-n2c(=O)[nH]c3c(oc4ccccc43)c2=O)cc1	10.5	5.2%	-2.7%	6.8	-3.7%
NC(=S)NNc1ccc(Cl)c(Cl)c1	/	6.31µM*	10µM*	-0.1	6.0%
COc1ccc(N=C2C(=Nc3ccc(OC)cc3)N(c3ccccc3)C(=S)N2C(=O)c2ccc(Cl)cc2)cc1	-6.3	14.1µM*	?	-19.6	-17.4%
COc1ccccc1/C=C/C(=O)NCCc1ccccn1	4.1	3.5%	?	-3.2	-0.9%
CCN1C(C)=C(C(=O)OC(C)C)C(c2ccccc2Cl)C(C(=O)O)=C1C(=O)O (stereo not drawn)	/	?	-11.6%	/	/
O=C(c1cc2ccccc2o1)N1CCOCC1	-6.5	/	/	11.2	/
SMILES	CtBP-E1A inh	RORgamma inh	Gal4-VP16 FLuc	Six1-Eya2 blk	PKM2 act
Cc1cc(/C=C2\SC(N)=NC2=O)c(C)n1-c1ccc(F)cc1	/	11.2%	-9.3%	-13.4	-4.8%
CC1(C(=O)Nc2ccc3c(c2)OCCO3)CN(S(C)(=O)=O)CC(=O)N1CCCn1ccnc1 (stereo not drawn)	-13.5	/	/	7.3	/
CC(C)[C@H](NC(=O)c1ccc(Cl)cc1Cl)C(=O)NNC(=O)c1ccco1	24.7	/	/	11.1	/
Cc1ccsc1C(=O)OCC(=O)N1CCc2ccccc2C1	-2.0	?	-12.0%	7.9	/
CCCNC(=S)NC1CCCC1	6.0	11.2µM*	?	1.5	-2.1%
CS(=O)(=O)c1sc(C#N)c2c1C(=O)CC(c1ccccc1)C2 (stereo not drawn)	-24.8	4.47µM*	4.47µM*	-5.6	?
COc1ccccc1CNc1ncnc2ccc(-c3ccc(N(C)C)cc3)cc12	/	-3.5%	3.0%	/	/
COc1ccc(S(=O)(=O)Nc2ccc(Cc3ccncc3)cc2)cc1OC	-9.7	?	7.94µM*	4.3	-4.5%
CCOC(=O)N/N=C/c1c(F)cccc1F	7.7	1.2%	13.9%	1.9	2.6%
Cc1ccccc1NC(=O)NC1(C(=O)N2CCN(C)CC2)CCCCC1	2.4	-8.6%	-6.2%	3.4	-7.3%
COc1ccc(NC(=O)c2cc([N+](=O)[O-])ccc2N2CCCC2)cc1S(N)(=O)=O	2.1	/	/	-9.9	/
O=c1oc2cc(S(=O)(=O)NCCCO)ccc2c2ccc(S(=O)(=O)NCCCO)cc12	5.1	0.0%	-7.0%	2.3	14.1µM*
COc1cccc(/C=C/C(=O)OCC(=O)c2c[nH]c3ccccc23)c1	-78.5*	/	/	-16.3	/
CC(C)(C)c1ccc(C(=O)NC(=S)N2CCOCC2)cc1	6.7	1.12µM*	1µM*	9.0	-11.9%
O=C(N/N=C/c1cccc(OCc2ccccc2)c1)c1ccc(Br)cc1	3.3	?	?	4.0	-2.6%
Cc1ccccc1CNC(=O)c1csc([C@H]2C[C@H](O)[C@@H](CO)O2)n1	5.9	/	/	-1.5	/
CCn1c(-c2nn(-c3ccccc3)ccc2=O)n[nH]c1=S	0.0	-21.8%	-14.3%[10 µM]	8.8	-6.6%
COc1ccc(CC(=O)NNC2=Nc3cccc4cccc2c34)cc1	0.6	8.91µM*	-19.2%	-0.6	0.9%
O=C(NCc1ccccc1)c1cc(C2CCCCN2C(=O)OCCF)on1 (stereo not drawn)	-1.8	/	/	-0.2	/
Cc1oc2ccc(OCc3c(F)cccc3Cl)cc2c1C(=O)O	/	-0.3%	-4.4%	-0.3	0.0%
COc1cccc(N/C=C/C(=O)c2ccc(C)cc2)c1	/	?	?	5.1	-21.4%
Cc1ccccc1C(=O)NC(=S)Nc1ccccc1N1CCCC1	-20.0	7.08µM*	-25.9%[10 µM]	?	-4.7%
C[C@]12C=CC(=O)N[C@@H]1CC[C@@H]1C2CC[C@]2(C)C(C(=O)Nc3cc(C(F)(F)F)ccc3C(F)(F)F)CC[C@@H]12 (stereo partly drawn)	/	1.5%[10 µM]	-29.2%	/	/
CCC(C)(C)OC	/	-21.3%	?	/	/
COc1ccc(CCNc2ccc(N3C(=O)CC(C)C3=O)cc2[N+](=O)[O-])cc1OC (stereo not drawn)	17.0	-67.1%	6.31µM*	1.4	7.2%
O=C(N/N=C/c1ccc(F)cc1)c1ccc(Br)cc1	0.6	?	-0.6%	-1.4	-1.0%
